Results reported in PubChem BioAssay (NCATS).
Inconclusive results are not listed. Active and inactive are the calls of the source. The call rests on the fitted dose curve; in most records, active means well fitted curve in the direction sought with a large enough effect; inconclusive means small, poorly fitted or top-dose-only effect, or another doubt; inactive means no such curve, though single readings can be large; an effect the other way counts as inactive or inconclusive.

Tests used:
[1] = Cell Viability - H-4-II-E (AID 543);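 further: cells exposed to compound for 40 hours; on the % scale 0 is the no-effect control and ±100 the full control effect; nearly all actives have a fitted effect of over 35% in size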
Procedure, shortened: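 Here, cytotoxicity is measured in the rat hepatoma line H-4-II-E as loss of intracellular ATP after 40 hr compound treatment, detected by luciferase luminescence.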

[2] = Cell Viability - SH-SY5Y (AID 544); conditions: SH-SY5Y neuroblastoma cell viability; viability change, negative = cytotoxic: at 92.2 µM (top of the series);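 further: cells exposed to compound for 40 hours; nearly all actives have a fitted effect of over 55% in size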
Procedure, shortened: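 Cytotoxicity is scored as a concentration-dependent fall in intracellular ATP in human SH-SY5Y cells treated 40 hr in complete culture medium. Potency is expressed as AC50 from a Hill equation fit.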

[3] = Cell Viability - Mesenchymal (AID 546);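 further: cells exposed to compound for 40 hours before reading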
Procedure, shortened: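 Normal human renal glomerulus-derived kidney mesenchymal cells, 1000 per well in complete medium, were treated with compounds for 40 hr at 37 °C. Viability was read as intracellular ATP by CellTiter-Glo luminescence; AC50 values came from Hill-equation fits of qHTS concentration-response data.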

[4] = Cellular Toxicity (caspase-3) HepG2 (AID 654);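 further: cells exposed to compound for 16 hours before reading; 0% = DMSO alone and 100% = caspase signal from 100 µM tamoxifen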
Procedure, shortened: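 qHTS, HepG2, 1500 cells/well, complete medium; cpd 16 h 37 °C; Caspase-Glo 3/7, 20 min RT; lum. Norm: DMSO vs 100 uM tamoxifen; AC50 Hill fit.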

[5] = Cellular Toxicity (caspase-3) Jurkat (AID 655); conditions: Jurkat caspase-3 activation, luminescence; caspase-3 activation: at 92.2 µM (top of the series), DMSO = 0%, tamoxifen = 100%;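 further: cells exposed to compound for 16 h at 37 °C before reading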; further: potency means the concentration at half of the fitted maximal effect
Procedure, shortened: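 Luminescent caspase-3/7 readout (aminoluciferin substrate cleavage) in human T-cell leukemia Jurkat cells after 16 hr compound exposure. Concentration-response normalized to DMSO and 100 uM tamoxifen; AC50 by standard Hill equation.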

[6] = Cellular Toxicity (caspase-3) HUV-EC-C (AID 656)
Procedure, shortened: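 Luminescent caspase-3/7 activation (aminoluciferin substrate cleavage) in HUV-EC-C cells after 16 hr compound exposure, 37°C. Signal normalized to DMSO basal and 100 uM tamoxifen as 100%; AC50 from concentration-response fitted with the Hill equation.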

[7] = Cellular Toxicity (caspase-3) SHSY5Y (AID 657);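 further: cells exposed to compound for 16 hours at 37 °C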
Procedure, shortened: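 Luminescent caspase-3/7 readout (aminoluciferin release) in SH-SY5Y cells after 16 h compound exposure in complete medium. Activity scaled between DMSO basal and 10 uM staurosporine as 100%; concentration-response fitted to Hill equation for AC50.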

[8] = Cellular Toxicity (caspase-3) BJ (AID 658);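 further: cells exposed to compound for 16 hours; 0% = DMSO basal and 100% = 10 µM staurosporine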
Procedure, shortened: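 Luminescent aminoluciferin-substrate cleavage reports caspase 3/7 activity in normal human BJ fibroblasts after 16 hr compound exposure at 37 °C. Normalized to DMSO (basal) and 10 uM staurosporine (100%); AC50 from Hill fit of concentration-response.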

[9] = Cellular Toxicity (caspase-3) MRC-5 (AID 659);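 further: cells exposed to compound for 16 h at 37 °C; 0% = DMSO basal and 100% = 10 µM staurosporine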
Procedure, shortened: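 Luminescence from caspase-cleaved aminoluciferin substrate (Caspase-Glo 3/7, 1 hr RT) reports caspase 3/7 activity in MRC-5 lung fibroblasts after 16 hr compound exposure. Normalized to DMSO basal and 10 uM staurosporine as 100%; AC50 from Hill fits.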

[10] = Cell Viability - Renal Proximal Tubule (AID 545);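 further: cells exposed to compound for 40 hours; nearly all actives have a fitted effect of over 40% in size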
Procedure, shortened: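 Rat kidney proximal tubule cells, freshly isolated; 1000 cells/well, 5 hr settle, compound 40 hr 37 °C. CellTiter-Glo 20 min RT, luminescence read. AC50 by standard Hill fit.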

C1CCOC1
inactive: Potency [1] | Potency [2] | Potency [3] | Potency [4] | caspase-3 activation [5] -0.19% | outcome [6] | outcome [7] | outcome [8] | outcome [9]

Nc1ccc(Cl)cc1[N+](=O)[O-]
inactive: Potency [1] | Potency [2] | Potency [3] | Potency [4] | caspase-3 activation [5] -0.00309% | outcome [6] | outcome [7] | outcome [8] | outcome [9]

Cc1ccc2oc(=O)ccc2c1
inactive: Potency [1] | Potency [10] | Potency [3] | caspase-3 activation [5] 0.624% | outcome [7] | outcome [9]

CCCCC(CC)CNCC(CC)CCCC (stereo not drawn)
inactive: Potency [1] | Potency [2] | Potency [3] | Potency [4] | caspase-3 activation [5] 1.24% | outcome [6] | outcome [7] | outcome [8] | outcome [9]

CC1CCC2CC1C2(C)C (stereo not drawn)
inactive: Potency [1] | Potency [2] | Potency [3] | Potency [4] | caspase-3 activation [5] -1.25% | outcome [6] | outcome [7] | outcome [8] | outcome [9]

CC(O)CC(C)O (stereo not drawn)
inactive: Potency [1] | Potency [2] | Potency [3] | Potency [4] | caspase-3 activation [5] 0.345% | outcome [6] | outcome [7] | outcome [8] | outcome [9]

CCCCCCO
inactive: Potency [1] | Potency [2] | Potency [3] | Potency [4] | caspase-3 activation [5] -0.00564% | outcome [6] | outcome [7] | outcome [8] | outcome [9]

CCNc1cc(O)ccc1C
inactive: Potency [1] | Potency [10] | Potency [3] | Potency [4] | caspase-3 activation [5] 0.87% | outcome [6] | outcome [9]

Cc1cccc([N+](=O)[O-])c1C(=O)O
inactive: Potency [2] | Potency [10] | Potency [3] | Potency [4] | caspase-3 activation [5] 0.48% | outcome [6] | outcome [7] | outcome [8] | outcome [9]

C(=C/c1ccccc1)/c1ccccc1
inactive: Potency [1] | Potency [2] | Potency [3] | Potency [4] | caspase-3 activation [5] 0.745% | outcome [7] | outcome [8] | outcome [9]

C=Cc1ccccn1
inactive: Potency [1] | Potency [2] | Potency [3] | Potency [4] | caspase-3 activation [5] 0.756% | outcome [6] | outcome [8] | outcome [9]

CCCCCO
inactive: Potency [1] | Potency [2] | Potency [3] | Potency [4] | caspase-3 activation [5] -0.274% | outcome [6] | outcome [7] | outcome [8] | outcome [9]

FB(F)F
inactive: Potency [1] | Potency [2] | Potency [3] | Potency [4] | caspase-3 activation [5] 1.14% | outcome [6] | outcome [7] | outcome [8] | outcome [9]

O=[N+]([O-])c1c(Cl)cc(Cl)cc1Cl
inactive: Potency [1] | Potency [2] | Potency [3] | Potency [4] | caspase-3 activation [5] 0.558% | outcome [7] | outcome [9]

c1ccc2c(c1)Oc1ccccc1S2
inactive: Potency [1] | Potency [2] | Potency [3] | caspase-3 activation [5] -0.252% | outcome [6] | outcome [7] | outcome [8] | outcome [9]

CC1(N)CCC(C(C)(C)N)CC1 (stereo not drawn)
inactive: Potency [1] | Potency [10] | Potency [3] | Potency [4] | caspase-3 activation [5] 1.23% | outcome [6] | outcome [7] | outcome [8] | outcome [9]

N#Cc1ccccc1
inactive: Potency [1] | Potency [2] | Potency [3] | Potency [4] | caspase-3 activation [5] -1.39% | outcome [6] | outcome [7] | outcome [8] | outcome [9]

CCOc1ccccc1N
inactive: Potency [1] | Potency [2] | Potency [3] | Potency [4] | caspase-3 activation [5] 0.926% | outcome [6] | outcome [7] | outcome [8] | outcome [9]

C=CCOC(=O)CCCCCCCC
inactive: Potency [1] | Potency [2] | Potency [3] | Potency [4] | caspase-3 activation [5] -0.392% | outcome [6] | outcome [7] | outcome [8] | outcome [9]

ClC/C=C/CCl
inactive: Potency [1] | Potency [2] | Potency [3] | caspase-3 activation [5] 1.47% | outcome [6] | outcome [7] | outcome [8] | outcome [9]

CN(C)CCCCl
inactive: Potency [1] | Potency [2] | Potency [3] | Potency [4] | caspase-3 activation [5] 1.76% | outcome [6] | outcome [7] | outcome [8] | outcome [9]

Cc1ccc(Cl)cc1N
inactive: Potency [1] | Potency [10] | Potency [3] | Potency [4] | caspase-3 activation [5] 4% | outcome [6] | outcome [8] | outcome [9]

CCOCCO
inactive: Potency [2] | Potency [10] | Potency [3] | Potency [4] | caspase-3 activation [5] 0.459% | outcome [6] | outcome [7] | outcome [8] | outcome [9]

COC(=O)CCC(=O)OC
inactive: Potency [1] | Potency [2] | Potency [3] | outcome [6] | outcome [8] | outcome [9]

CNc1ccc([N+](=O)[O-])cc1
inactive: Potency [1] | Potency [2] | Potency [3] | caspase-3 activation [5] -0.0856% | outcome [6] | outcome [7] | outcome [8] | outcome [9]

CCCOCC(C)O (stereo not drawn)
inactive: Potency [1] | Potency [10] | Potency [3] | Potency [4] | caspase-3 activation [5] 3.45% | outcome [6] | outcome [7] | outcome [8] | outcome [9]

O=Nc1ccc(NO)cc1
active: viability change, negative = cytotoxic [2] -93.1% | Potency [5] 31.6 µM
inactive: Potency [1] | Potency [3] | Potency [4] | outcome [6] | outcome [7] | outcome [8] | outcome [9]

CC/C=C1/OC(=O)c2ccccc21
inactive: Potency [1] | Potency [2] | Potency [3] | Potency [4] | caspase-3 activation [5] -0.618% | outcome [6] | outcome [7] | outcome [8] | outcome [9]

O=C(Cl)c1cccc([N+](=O)[O-])c1
inactive: Potency [1] | Potency [2] | Potency [3] | Potency [4] | caspase-3 activation [5] 2.23% | outcome [6] | outcome [8] | outcome [9]

Nc1cc(Cl)c(N)c(Cl)c1
inactive: Potency [1] | Potency [3] | Potency [4] | caspase-3 activation [5] 3.71% | outcome [6] | outcome [7] | outcome [8] | outcome [9]

C=CCn1c(=O)n(CC=C)c(=O)n(CC=C)c1=O
inactive: Potency [1] | Potency [2] | Potency [3] | Potency [4] | outcome [6] | outcome [7] | outcome [8] | outcome [9]

COc1ccc(N)c(C)c1
inactive: Potency [1] | Potency [2] | Potency [3] | Potency [4] | caspase-3 activation [5] 0.894% | outcome [6] | outcome [7] | outcome [8] | outcome [9]

C=Cc1ccccc1C=C
inactive: Potency [1] | Potency [2] | Potency [3] | Potency [4] | caspase-3 activation [5] -0.124% | outcome [6] | outcome [7] | outcome [8] | outcome [9]

CC(=O)CC(C)C
inactive: Potency [1] | Potency [2] | Potency [3] | Potency [4] | caspase-3 activation [5] -2.68% | outcome [6] | outcome [7] | outcome [8] | outcome [9]

CCC=O
inactive: Potency [1] | Potency [2] | Potency [3] | Potency [4] | caspase-3 activation [5] 3.47% | outcome [6] | outcome [7] | outcome [8] | outcome [9]

Cc1cccc2sc(N)nc12
inactive: Potency [2] | Potency [10] | Potency [3] | caspase-3 activation [5] -0.319% | outcome [7] | outcome [8] | outcome [9]
